Laboratory results: PubChem BioAssay (Tox21)
Records with an inconclusive call do not appear. Active and inactive are the calls of the source. Calls follow the shape of the dose curve; as a rule, active = well fitted inhibition curve with a large enough effect in the signal ratio in the repeat runs (not every such curve was filed as active); inconclusive = weak or mixed curves, or effect the other way; inactive = no such curve, though single readings can be large or run the other way; the % refers to the signal ratio.

These compounds were tested against Glucocorticoid receptor (Homo sapiens) (UniProt P04150) (assay: qHTS assay to identify small molecule antagonists of the glucocorticoid receptor (GR) signaling pathway (AID 720692)). Details: GR-bla HeLa, beta-lactamase FRET ratio, dexamethasone-stimulated, 18 h; series mostly up to 58.5 µM; activity change, negative = inhibition: at the top concentration.
Glucocorticoid receptor (Homo sapiens), sequence (P04150 whole entry, looked up): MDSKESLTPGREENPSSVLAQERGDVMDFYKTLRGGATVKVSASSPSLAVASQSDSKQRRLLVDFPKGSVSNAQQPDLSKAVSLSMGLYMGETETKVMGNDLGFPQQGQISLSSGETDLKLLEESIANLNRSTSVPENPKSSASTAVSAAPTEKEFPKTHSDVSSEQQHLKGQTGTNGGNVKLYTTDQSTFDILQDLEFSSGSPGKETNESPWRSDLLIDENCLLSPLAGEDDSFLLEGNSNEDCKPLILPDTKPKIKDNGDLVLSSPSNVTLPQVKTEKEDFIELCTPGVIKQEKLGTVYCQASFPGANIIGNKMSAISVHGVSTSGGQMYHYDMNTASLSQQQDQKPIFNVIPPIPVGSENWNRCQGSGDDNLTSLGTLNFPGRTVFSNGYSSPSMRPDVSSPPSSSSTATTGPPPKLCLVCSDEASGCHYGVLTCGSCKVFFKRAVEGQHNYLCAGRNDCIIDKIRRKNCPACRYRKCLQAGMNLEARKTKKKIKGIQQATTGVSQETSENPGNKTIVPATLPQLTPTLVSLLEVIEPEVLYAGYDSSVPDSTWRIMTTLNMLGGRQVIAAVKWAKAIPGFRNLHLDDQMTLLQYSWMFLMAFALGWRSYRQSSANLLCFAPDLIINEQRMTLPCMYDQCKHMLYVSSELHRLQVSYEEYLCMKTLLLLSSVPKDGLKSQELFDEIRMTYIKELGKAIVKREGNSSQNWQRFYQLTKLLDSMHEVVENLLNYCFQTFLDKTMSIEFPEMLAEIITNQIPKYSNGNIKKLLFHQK
Excerpt: U.S. Tox21 Program National Center for Advancing Translational Sciences [NCATS] NIH Chemical Genomics Center [NCGC] U.S. Environmental Protection Agency [EPA] National Institutes of Environmental Health Sciences [NIEHS] National Toxicology Program [NTP] U.S. Food and Drug Administration [FDA] Tox21 Assay Overview: The Glucocorticoid receptor (GR) is one of the members of the nuclear receptor family of ligand-dependent transcription factors. GR plays a critical role in carbohydrate, protein and lipid metabolisms and programmed cell death. CellSensor GR-bla HeLa cell line (Invitrogen) contains a beta-lactamase reporter gene under the control of the glucocorticoid response element stably integrated into HeLa cells, a cervical cancer cell line that expresses glucocorticoid receptor. The activation of the reporter gene under culture conditions can be detected by fluorescence intensity. This cell line has been used to screen the Tox21 10K compound library and to identify the compounds that inhibit the GR signaling.
Tox21 Assay Protocol Summary: The GR-bla HeLa cells were dispensed at 1500 cells/5 ul/well in 1536-well black wall/clear bottom plates using a Multidrop Combi (ThermoFisher Scientific, Waltham, MA) dispenser. After the assay plates were incubated at a 37 C/5% CO2 incubator for 4 hours, 23 nL of compounds dissolved in DMSO, positive controls or DMSO only was transferred to the assay plate by a pintool station (Kalypsys, San Diego, CA), followed by addition of 1 uL of dexamethasone (5 nM, final concentration in the well). The plates were incubated at 37 C for 18 hours. After 1 uL of LiveBLAzerTM B/G FRET substrate was added using a Flying Reagent Dispenser (Aurora Discovery, San Diego, CA), the plates were incubated at room temperature for 2 hours, and fluorescence intensity was measured by an Envision plate reader (PerkinElmer, Shelton, CT).
% is scaled to controls: 0 for no effect and ±100 for the full control effect; potency is read from the fitted curve at half-maximal effect.

| SMILES | activity change, negative = inhibition | Potency |
| --- | --- | --- |
| O=S(=O)(O)C(F)(F)C(F)(F)C(F)(F)C(F)(F)F | -31.5% [at 78.9 µM] (inactive) | – |
| Cn1sc(Cl)cc1=O | 10.2% (inactive) | – |
| N#CCC#N | 3.26% (inactive) | – |
| COP(=S)(OC)Oc1ccc([N+](=O)[O-])cc1Cl | 11.2% (inactive) | – |
| COC(N)=O | -2.55% (inactive) | – |
| CC(C)(CCl)C(=O)Cl | 1.44% (inactive) | – |
| [O-][Cl+]O | 14% (inactive) | – |
| ClCC(Br)CBr (stereo not given) | -0.246% (inactive) | – |
| CCCCOC(=O)c1ccccc1C(=O)OCc1ccccc1 | -14.9% (inactive) | – |
| Brc1ccccc1 | -4.64% (inactive) | – |
| CC(O)(CS(=O)(=O)c1ccc(F)cc1)C(=O)Nc1ccc(C#N)c(C(F)(F)F)c1 (stereo not given) | -5.04% (inactive) | – |
| CCOP(O)OCC | 14.8% (inactive) | – |
| CCOP(=S)(OCC)Oc1nc(Cl)c(Cl)cc1Cl | – | inactive |
| C=CC(=O)OC(C)(C)C | -15.9% (inactive) | – |
| Oc1ccc(Cl)c(Cl)c1Cl | 17.1% [at 78.9 µM] (inactive) | – |
| O=C(Nc1ccccc1)Nc1ccnc(Cl)c1 | – | 54.9 µM (active) |
| COc1cc(CC(C)N)cc2c1OCO2 (stereo not given) | 0.259% [at 78.9 µM] (inactive) | – |
| OC(c1ccc(Cl)cc1)(c1ccc(Cl)cc1)c1cccnc1 | – | 49 µM (active) |
| Cl/C=C\Cl | 13.3% (inactive) | – |
| CCOC(=O)COc1cc(-c2nn(C)c(OC(F)F)c2Cl)c(F)cc1Cl | 1.66% (inactive) | – |

| SMILES | activity change, negative = inhibition | Potency |
| --- | --- | --- |
| C=CC[C@]1(O)CC[C@H]2[C@@H]3CCC4=CC(=O)CCC4=C3C=C[C@@]21C | – | 0.301 µM (active) |
| c1ccc(C2CC2)c(OCC2=NCCN2)c1 | 11.5% (inactive) | – |
| CCOc1ccc(C(C)(C)COCc2cccc(Oc3ccccc3)c2)cc1 | -12.4% (inactive) | – |
| BrCCCCBr | -7.47% (inactive) | – |
| CC(Cl)C(C)Cl (stereo not given) | -6.01% (inactive) | – |
| O=C(Nc1ccccc1)Nc1cnns1 | -9.05% (inactive) | – |
| CC(C)(Cl)[N+](=O)[O-] | 28.9% [at 78.9 µM] (inactive) | – |
| CC(c1ccc(O)cc1)(c1ccc(O)cc1)c1ccc(O)cc1 | – | 19.5 µM (active) |
| COP(=S)(OC)Oc1cc(Cl)c(I)cc1Cl | – | 24.5 µM (active) |
| Cc1cc(=O)[nH]o1 | 5.09% [at 78.9 µM] (inactive) | – |
| ClP(Cl)(Cl)(Cl)Cl | 1.27% [at 78.9 µM] (inactive) | – |
| CCOc1nc(F)cc2nc(S(=O)(=O)Nc3c(Cl)cccc3Cl)nn12 | -14.7% (inactive) | – |
| CCC(COC(=O)c1cc(OC)c(OC)c(OC)c1)(c1ccccc1)N(C)C (stereo not given) | 3.87% (inactive) | – |
| COCC(C)N(C(=O)CCl)c1c(C)csc1C (stereo not given) | – | inactive |
| NCC(CC(=O)O)c1ccc(Cl)cc1 (stereo not given) | 11% (inactive) | – |
| O=S1(=O)OC(c2cc(Br)c(O)c(Br)c2)(c2cc(Br)c(O)c(Br)c2)c2ccccc21 | -24.1% (inactive) | – |
| C[C@@H]1CC[C@H]2[C@@H](C)C(=O)O[C@@H]3O[C@@]4(C)CC[C@@H]1[C@]32OO4 | -19.5% (inactive) | – |
| CN(N=O)c1ccc([N+](=O)[O-])cc1 | -16.4% (inactive) | – |
| N#Cc1ccc(Cl)cc1 | -5.73% (inactive) | – |
| CC(=O)NC1CCSC1=O (stereo not given) | -13% (inactive) | – |
